# Results: the supplement of paper PMC8728848
# This excerpt belongs to a sample that is enriched for the strongest signals.
# B1: SRS2 (Toxoplasma gondii), O15695 (protein)
# chain: MATRASLARQKTGAACLAVLTASPSVVAAKPWKRWVGVSVILASAFAVGVSAGPPYRYEPEKFTCRPKKGILSQWVSLLYQVQHNITFACEEATPVPTTLISEEHGLMVCAENMTPEECEANPAPLSAFLPGATKEWVTGDSVLTGLKISVPESQYPANAKSFRVGCRHNTKTGNTCMLTIHVEPRDPAVERQEARCSYTENSTLPKIFVTKDSNTMTLACGPHGAPMPESYTENYCSTPDTCDEKPFTSVIPGYLSKWFFGDPKSPLGARVRIPPEQIPSSPQINYFGCTGPTEGEGPKYNCTVPVPLGGGDPSEGSRPGGGSGGGKRGGGQGGGGSLAGFDFRQGSARHSLPSRMALSASALLAMTALAY
# B2: RBMC1 (Vibrio cholerae) (protein)
# chain: QQSQRVVTADNLMYLRSGFAIDAIGTTVNNLVGGPVQGTNGGVLRAPIALDQLQSVEVTSGLYNWGGYHIVAIKFTMKDGSSVLLGSTHYASNKKVETYTVPQGKRIKQINVWTGGWLVEGFQFVY
# What was measured:
# Test in all cases: glycan array binding signal (z-score within array); higher = stronger binding
# Details in all cases: glycan notation: IUPAC condensed, linker removed
# Fuc(a1-2)Gal = target: Fuc(a1-2)Gal
# Summary of the method: (§1)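 Glycan array data came from 3228 arrays in the Consortium for Functional Glycomics database, and only arrays with an available protein sequence were kept. Glycan names were put into IUPAC-condensed notation, and columns mapping to the same glycan were averaged. The binding signal is a within-array Z-score, averaged across arrays of one protein sequence run at different concentrations or buffers and across linkers. A negative Z-score can be read as non-binding.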
# [1] = target: Fuc(a1-2)Gal(b1-3)GalNAc(b1-3)Gal(a1-4)Gal(b1-4)Glc
# Summary of the method: as §1
# Fuc(a1-2)Gal(b1-4)Glc6S = target: Fuc(a1-2)Gal(b1-4)Glc6S
# Summary of the method: as §1
# [2] = target: Fuc(a1-2)Gal(b1-4)GlcNAc(b1-3)Gal(b1-4)GlcNAc
# Summary of the method: as §1
# [3] = target: Fuc(a1-2)Gal(b1-4)GlcNAc6S
# Summary of the method: as §1
# [4] = target: Fuc(a1-2)[GalNAc(a1-3)]Gal(b1-3)GlcNAc(b1-2)Man(a1-3)[Fuc(a1-2)[GalNAc(a1-3)]Gal(b1-3)GlcNAc(b1-2)Man(a1-6)]Man(b1-4)GlcNAc(b1-4)GlcNAc
# Summary of the method: as §1
# [5] = target: Fuc(a1-2)[GalNAc(a1-3)]Gal(b1-4)GlcNAc(b1-3)Gal(b1-4)GlcNAc(b1-3)Gal(b1-4)GlcNAc
# Summary of the method: as §1
# Fuc(a1-3)GlcNAc = target: Fuc(a1-3)GlcNAc
# Summary of the method: as §1
# Gal(a1-3)Gal(b1-4)Glc = target: Gal(a1-3)Gal(b1-4)Glc
# Summary of the method: as §1
# Gal(a1-3)Gal(b1-4)GlcNAc = target: Gal(a1-3)Gal(b1-4)GlcNAc
# Summary of the method: as §1
# Gal(a1-3)GalNAc = target: Gal(a1-3)GalNAc
# Summary of the method: as §1
# [6] = target: Gal(b1-3)GalNAc(a1-3)[Fuc(a1-2)]Gal(b1-4)GlcNAc
# Summary of the method: as §1
# Gal(b1-3)GlcNAc = target: Gal(b1-3)GlcNAc
# Summary of the method: as §1
# [7] = target: Gal(b1-3)[Fuc(a1-4)]GlcNAc
# Summary of the method: as §1
# [8] = target: Gal(b1-3)[Fuc(a1-4)]GlcNAc(b1-3)Gal(b1-4)GlcNAc
# Summary of the method: as §1
# [9] = target: Gal(b1-4)GalNAc(b1-3)[Fuc(a1-2)]Gal(b1-4)GlcNAc
# Summary of the method: as §1
# Gal(b1-4)Glc6S = target: Gal(b1-4)Glc6S
# Summary of the method: as §1
# [10] = target: Gal(b1-4)GlcNAc(b1-2)Man(a1-3)[Gal(b1-4)GlcNAc(b1-2)Man(a1-6)]Man(b1-4)GlcNAc(b1-4)[Fuc(a1-6)]GlcNAc
# Summary of the method: as §1
# [11] = target: Gal(b1-4)GlcNAc(b1-2)Man(a1-6)[GlcNAc(b1-2)Man(a1-3)]Man(b1-4)GlcNAc(b1-4)GlcNAc
# Summary of the method: as §1
# [12] = target: Gal(b1-4)GlcNAc(b1-3)[Gal(b1-4)GlcNAc(b1-6)]GalNAc
# Summary of the method: as §1
# [13] = target: Gal3S(b1-4)[Fuc(a1-3)]Glc6S
# Summary of the method: as §1
# [14] = target: GalNAc(a1-3)GalNAc(a1-3)Gal(a1-4)Gal(b1-4)GlcNAc
# Summary of the method: as §1
# [15] = target: GalNAc(b1-3)Gal(a1-4)Gal(b1-4)GlcNAc(b1-3)Gal(b1-4)Glc
# Summary of the method: as §1
# [16] = target: GlcNAc(a1-4)Gal(b1-4)GalNAc
# Summary of the method: as §1
# [17] = target: GlcNAc(a1-4)Gal(b1-4)GlcNAc(b1-3)Gal(b1-4)[Fuc(a1-3)]GlcNAc(b1-3)Gal(b1-4)[Fuc(a1-3)]GlcNAc
# Summary of the method: as §1
# [18] = target: GlcNAc(b1-2)Man(a1-3)[GlcNAc(b1-2)Man(a1-6)]Man(b1-4)GlcNAc(b1-4)[Fuc(a1-6)]GlcNAc
# Summary of the method: as §1
# GlcNAc3Prop(b1-4)GlcNAc = target: GlcNAc3Prop(b1-4)GlcNAc
# Summary of the method: as §1
# [19] = target: Man(a1-2)Man(a1-6)[Man(a1-3)]Man(a1-6)[Man(a1-2)Man(a1-2)Man(a1-3)]Man
# Summary of the method: as §1
# [20] = target: Neu5Ac(a2-3)Gal(b1-3)GlcNAc(b1-3)GalNAc
# Summary of the method: as §1
# [21] = target: Neu5Ac(a2-3)Gal(b1-4)[Fuc(a1-3)]GlcNAc(b1-3)GalNAc
# Summary of the method: as §1
# [22] = target: Neu5Ac(a2-6)Gal(b1-4)GlcNAc(b1-2)Man(a1-6)[Gal(b1-4)GlcNAc(b1-2)Man(a1-3)]Man(b1-4)GlcNAc(b1-4)GlcNAc
# Summary of the method: as §1
# [23] = target: Neu5Ac(a2-6)Gal(b1-4)GlcNAc(b1-3)Gal(b1-4)[Fuc(a1-3)]GlcNAc(b1-3)Gal(b1-4)[Fuc(a1-3)]GlcNAc
# Summary of the method: as §1
# [24] = target: Neu5Gc(a2-6)Gal(b1-4)GlcNAc
# Summary of the method: as §1
# [25] = target: Neu5Ac(a2-6)Gal(b1-4)GlcNAc(b1-2)Man(a1-3)[Neu5Ac(a2-6)Gal(b1-4)GlcNAc(b1-2)Man(a1-6)]Man(b1-4)GlcNAc(b1-4)[Fuc(a1-6)]GlcNAc
# Summary of the method: as §1
# [26] = target: Neu5Ac(a2-6)Gal(b1-4)GlcNAc(b1-2)Man(a1-6)[Man(a1-3)]Man(b1-4)GlcNAc(b1-4)GlcNAc
# Summary of the method: as §1
# Neu5Ac(a2-6)GalNAc = target: Neu5Ac(a2-6)GalNAc
# Summary of the method: as §1
# [27] = target: Neu5Gc(a2-3)Gal(b1-3)[Fuc(a1-4)]GlcNAc
# Summary of the method: as §1
# [28] = target: Neu5Gc(a2-8)Neu5Ac(a2-3)Gal(b1-4)GlcNAc
# Summary of the method: as §1
Binder,glycan array binding signal (z-score) (Fuc(a1-2)Gal),glycan array binding signal (z-score) [1],glycan array binding signal (z-score) (Fuc(a1-2)Gal(b1-4)Glc6S),glycan array binding signal (z-score) [2],glycan array binding signal (z-score) [3],glycan array binding signal (z-score) [4],glycan array binding signal (z-score) [5],glycan array binding signal (z-score) (Fuc(a1-3)GlcNAc),glycan array binding signal (z-score) (Gal(a1-3)Gal(b1-4)Glc),glycan array binding signal (z-score) (Gal(a1-3)Gal(b1-4)GlcNAc),glycan array binding signal (z-score) (Gal(a1-3)GalNAc),glycan array binding signal (z-score) [6],glycan array binding signal (z-score) (Gal(b1-3)GlcNAc),glycan array binding signal (z-score) [7],glycan array binding signal (z-score) [8],glycan array binding signal (z-score) [9],glycan array binding signal (z-score) (Gal(b1-4)Glc6S),glycan array binding signal (z-score) [10],glycan array binding signal (z-score) [11],glycan array binding signal (z-score) [12],glycan array binding signal (z-score) [13],glycan array binding signal (z-score) [14],glycan array binding signal (z-score) [15],glycan array binding signal (z-score) [16],glycan array binding signal (z-score) [17],glycan array binding signal (z-score) [18],glycan array binding signal (z-score) (GlcNAc3Prop(b1-4)GlcNAc),glycan array binding signal (z-score) [19],glycan array binding signal (z-score) [20],glycan array binding signal (z-score) [21],glycan array binding signal (z-score) [22],glycan array binding signal (z-score) [23],glycan array binding signal (z-score) [24],glycan array binding signal (z-score) [25],glycan array binding signal (z-score) [26],glycan array binding signal (z-score) (Neu5Ac(a2-6)GalNAc),glycan array binding signal (z-score) [27],glycan array binding signal (z-score) [28]
B1,0.535,0.231,0.222,0.699,0.345,-0.13,0.391,0.522,-0.428,0.159,0.369,-0.437,-0.506,-0.246,-0.495,-0.802,-0.35,1.54,1.51,6.82,2.13,0.55,-0.134,-0.448,2.07,14.3,0.829,0.304,1.3,1.72,-0.203,0.576,-0.03,,,,,
B2,,,,,,,,,,,,,,,,,,,,,,,,,,,,,,,3.13,,,11.9,-0.031,-0.35,-0.039,-0.406
